Values joined by “and” are separate entries in the source; they are usually repeats but may differ in a detail not shown here. Identical values can stand only once. Where a structure was tested more than once in an assay, its records may differ in their call. Active and inactive are the calls of the source. The calls were made as follows: active = hit-call score of the fitted dose curve at least 0.9, where 1 is the maximum; inactive = score below 0.9.
Columns and labels:
Details in all cases: mRNA level, 48 h; actives raise or lower the signal
CYP4A11 (gene 1579) = test: LTEA_HepaRG_CYP4A11: Life Technologies and Expression Analysis (LTEA) Assay for CYP4A11 using HepaRG (AID 2283486)
How it was run: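 Readout is CYP4A11 transcript level by qRT-PCR, normalized to three housekeeping genes and fitted bidirectionally against 0.5% DMSO. Human HepaRG cells were treated 48 h, in duplicate, with an 8-point half-log series topping at 100 uM.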

[1] = read-out: Pro-epidermal growth factor (Homo sapiens) (UniProt P01133); test: LTEA_HepaRG_EGF: Life Technologies and Expression Analysis (LTEA) Assay for Epidermal growth factor (EGF) using HepaRG (AID 2283489)
How it was run: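 EGF transcript measured by Fluidigm TaqMan qRT-PCR with three housekeeping genes for normalization, 48 h after dosing HepaRG cultures in duplicate (top 100 uM, half-log steps, 0.5% DMSO vehicle). Gain or loss relative to DMSO fitted.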

[2] = read-out: Early growth response protein 1 (EGR1) transcription factor, EGR1 (gene 1958); test: LTEA_HepaRG_EGR1: Life Technologies and Expression Analysis (LTEA) Assay for Early growth response protein 1 (EGR1) transcription factor using HepaRG (AID 2283490)
How it was run: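 HepaRG, 48 h exposure, 8-pt half-log series from 100 uM, 0.5% DMSO vehicle; EGR1 transcript by TaqMan qRT-PCR (Fluidigm array), housekeeping-normalized; bidirectional fit relative to DMSO baseline.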

[3] = read-out: Ezrin (EZR), EZR (gene 7430); test: LTEA_HepaRG_EZR: Life Technologies and Expression Analysis (LTEA) Assay for Ezrin (EZR) using HepaRG (AID 2283491)
How it was run: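 Gain or loss of EZR mRNA is scored relative to 0.5% DMSO in human HepaRG cultures treated 48 h with test chemicals in duplicate, eight half-log concentrations from 100 uM.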

CYP3A5 (gene 1577) = test: LTEA_HepaRG_CYP3A5: Life Technologies and Expression Analysis (LTEA) Assay for CYP3A5 using HepaRG (AID 2283493)
How it was run: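 Readout was CYP3A5 mRNA by qRT-PCR. HepaRG cultures were exposed for 48 h in serum-free induction medium to chemicals at up to 100 uM, and responses were fitted in both directions relative to DMSO vehicle.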

[4] = read-out: Fatty Acid-Binding Protein 1 (FABP1), FABP1 (gene 2168); test: LTEA_HepaRG_FABP1: Life Technologies and Expression Analysis (LTEA) Assay for Fatty Acid-Binding Protein 1 (FABP1) using HepaRG (AID 2283494)
How it was run: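 qRT-PCR readout of FABP1 transcript (normalized to three housekeeping genes) after 48 h chemical exposure of HepaRG cells; eight concentrations, half-log steps, max 100 uM, 0.5% DMSO vehicle; gain or loss fitted relative to DMSO baseline.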

[5] = read-out: Cytochrome P450 4A22 (Homo sapiens) (UniProt Q5TCH4); test: LTEA_HepaRG_CYP4A22: Life Technologies and Expression Analysis (LTEA) Assay for Cytochrome P450 4A22 (CYP4A22) using HepaRG (AID 2283495)
How it was run: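 Gene expression measured by qRT-PCR against three housekeeping genes (ACTB, GAPDH, POLR2A), with gain or loss fitted relative to 0.5% DMSO vehicle. HepaRG cultures received 48 h chemical treatment, top concentration 100 uM, half-log steps, duplicate wells.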

[6] = read-out: Cytochrome P450 7A1 (Homo sapiens) (UniProt P22680); test: LTEA_HepaRG_CYP7A1: Life Technologies and Expression Analysis (LTEA) Assay for Cytochrome P450 7A1 (CYP7A1) using HepaRG (AID 2283496)
How it was run: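 Using 0.5% DMSO as vehicle and baseline, chemicals were tested in duplicate over an 8-point range from 100 uM on HepaRG cells for 48 h; qRT-PCR signals were normalised to ACTB, GAPDH and POLR2A.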

[7] = read-out: Glutathione S-Transferase (GSTA2), GSTA2 (gene 2939); test: LTEA_HepaRG_GSTA2: Life Technologies and Expression Analysis (LTEA) Assay for Glutathione S-Transferase (GSTA2) using HepaRG (AID 2283497)
How it was run: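 qRT-PCR readout of GSTA2 transcript, normalized to three housekeeping genes, fitted bidirectionally against 0.5% DMSO baseline. Differentiated HepaRG cells received compound for 48 h at 8 concentrations (top 100 uM, half-log steps).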

[8] = read-out: Glutamate-cysteine ligase catalytic (GCLC), GCLC (gene 2729); test: LTEA_HepaRG_GCLC: Life Technologies and Expression Analysis (LTEA) Assay for Glutamate-cysteine ligase catalytic (GCLC) using HepaRG (AID 2283498)
How it was run: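 HepaRG, 48 h exposure, 8-pt half-log series from 100 uM, 0.5% DMSO vehicle; TaqMan qRT-PCR for GCLC mRNA, housekeeping-normalized; bidirectional curve fit vs DMSO baseline.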

[9] = read-out: growth arrest and DNA damage 45 (GADD45G), GADD45G (gene 10912); test: LTEA_HepaRG_GADD45G: Life Technologies and Expression Analysis (LTEA) Assay for growth arrest and DNA damage 45 (GADD45G) using HepaRG (AID 2283499)
How it was run: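 GADD45G transcript level by qRT-PCR (housekeeping-normalized: ACTB, GAPDH, POLR2A) after 48 h chemical treatment of a single HepaRG lot in serum-free induction medium; eight-point half-log series up to 100 uM in 0.5% DMSO, duplicates, up- or down-regulation scored.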

[10] = read-out: Glutamate-cysteine ligase regulatory (GCLM), GCLM (gene 2730); test: LTEA_HepaRG_GCLM: Life Technologies and Expression Analysis (LTEA) Assay for Glutamate-cysteine ligase regulatory (GCLM) using HepaRG (AID 2283500)
How it was run: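 In this multiplexed HepaRG gene-expression assay, GCLM mRNA change after 48 h treatment (8 concentrations, max 100 uM) was scored against DMSO by bidirectional curve fitting.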

[11] = read-out: Glutathione S-transferase M3 (GSTM3), GSTM3 (gene 2947); test: LTEA_HepaRG_GSTM3: Life Technologies and Expression Analysis (LTEA) Assay for Glutathione S-transferase M3 (GSTM3) using HepaRG (AID 2283501)
How it was run: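 GSTM3 transcript levels came from Fluidigm TaqMan qRT-PCR normalized to three housekeeping genes, fitted in both directions against DMSO. HepaRG cultures received chemicals for 48 h in serum-free induction medium (0.5% DMSO), 8 half-log concentrations up to 100 uM, duplicate.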

[12] = read-out: Heat shock 70 kDa protein 1 (HSPA1A), gene 3303; test: LTEA_HepaRG_HSPA1A: Life Technologies and Expression Analysis (LTEA) Assay for Heat shock 70 kDa protein 1 (HSPA1A) using HepaRG (AID 2283502)
How it was run: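 An oxidative-stress marker readout: HepaRG cells treated 48 h in duplicate with an eight-point series (highest 100 uM) had HSPA1A mRNA quantified by TaqMan qRT-PCR. Activity was fitted in both directions using 0.5% DMSO as baseline.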

[13] = read-out: Hypoxia-inducible factor 1-alpha (Homo sapiens) (UniProt Q16665); test: LTEA_HepaRG_HIF1A: Life Technologies and Expression Analysis (LTEA) Assay for Hypoxia-inducible factor 1 (HIF1A) Trancription factor using HepaRG (AID 2283503);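 also: HIF1A transcript by TaqMan qRT-PCR normalized to ACTB GAPDH and POLR2A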
How it was run: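 Gain- or loss-of-signal HIF1A mRNA changes are fitted against a DMSO baseline. HepaRG cultures receive eight concentrations, highest 100 uM, for 48 h in serum-free induction medium with 0.5% DMSO.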

[14] = read-out: 3-Hydroxy-3-Methylglutaryl-CoA Synthase 2 (HMGCS2), HMGCS2 (gene 3158); test: LTEA_HepaRG_HMGCS2: Life Technologies and Expression Analysis (LTEA) Assay for 3-Hydroxy-3-Methylglutaryl-CoA Synthase 2 (HMGCS2) using HepaRG (AID 2283504)
How it was run: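 Readout is HMGCS2 transcript by qRT-PCR, housekeeping-normalised (ACTB/GAPDH/POLR2A) and fitted bidirectionally against 0.5% DMSO. Differentiated HepaRG cells received chemicals 48 h, duplicate wells, eight half-log concentrations topping at 100 uM.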

HGF (gene 3082) = test: LTEA_HepaRG_HGF: Life Technologies and Expression Analysis (LTEA) Assay for Hepatocyte Growth Facto (HGF) using HepaRG (AID 2283505)
How it was run: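 HGF transcript was quantified by TaqMan qRT-PCR against three housekeeping genes after 48 h treatment of HepaRG cells. Exposure ran in duplicate over eight half-log steps topping at 100 uM in 0.5% DMSO vehicle.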

[15] = read-out: Cytochrome P450 3A4 (Homo sapiens) (UniProt P08684); test: LTEA_HepaRG_CYP3A4: Life Technologies and Expression Analysis (LTEA) Assay for CYP3A4 using HepaRG (AID 2283487)
How it was run: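 In a human hepatic line (HepaRG), duplicate wells were treated 48 h with up to 100 uM chemical in half-log dilutions. Endpoint: CYP3A4 mRNA induction or loss relative to 0.5% DMSO vehicle, by qRT-PCR.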

[16] = read-out: Cytochrome P450 3A7 (Homo sapiens) (UniProt P24462); test: LTEA_HepaRG_CYP3A7: Life Technologies and Expression Analysis (LTEA) Assay for CYP3A7 using HepaRG (AID 2283492)
How it was run: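 CYP3A7 transcript measured by qRT-PCR (ACTB, GAPDH, POLR2A normalization) after 48 h chemical exposure of HepaRG cells in duplicate. Eight half-log concentrations, maximum 100 uM, 0.5% DMSO vehicle; bidirectional curve fitting against DMSO baseline.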

[17] = read-out: DNA damage-inducible transcript 3 (DDIT3), DDIT3 (gene 1649); test: LTEA_HepaRG_DDIT3: Life Technologies and Expression Analysis (LTEA) Assay for DNA damage-inducible transcript 3 (DDIT3) using HepaRG (AID 2283488)
How it was run: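 Eight-point concentration-response (100 uM highest, half-log dilutions) in HepaRG, 48 h, duplicate wells. Endpoint: qRT-PCR mRNA, normalized (ACTB, GAPDH, POLR2A), bidirectional fitting with DMSO as baseline.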

Measured: AC50

Cytochrome P450 3A4 (Homo sapiens), sequence (P08684 whole entry, looked up): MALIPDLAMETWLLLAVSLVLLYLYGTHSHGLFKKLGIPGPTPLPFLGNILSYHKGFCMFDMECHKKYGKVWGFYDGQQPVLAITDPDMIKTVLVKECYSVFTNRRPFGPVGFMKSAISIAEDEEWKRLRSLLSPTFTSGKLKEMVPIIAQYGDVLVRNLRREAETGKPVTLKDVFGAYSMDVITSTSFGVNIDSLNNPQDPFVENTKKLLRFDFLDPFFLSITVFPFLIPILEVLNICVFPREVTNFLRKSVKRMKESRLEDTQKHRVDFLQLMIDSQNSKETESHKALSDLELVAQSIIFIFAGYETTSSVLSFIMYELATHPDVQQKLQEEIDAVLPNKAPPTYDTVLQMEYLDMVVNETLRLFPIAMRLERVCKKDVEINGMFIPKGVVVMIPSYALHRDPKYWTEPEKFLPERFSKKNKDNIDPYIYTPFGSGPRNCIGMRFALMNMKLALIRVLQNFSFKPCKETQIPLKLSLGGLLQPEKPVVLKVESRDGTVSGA
Hypoxia-inducible factor 1-alpha (Homo sapiens), sequence (Q16665 whole entry, looked up): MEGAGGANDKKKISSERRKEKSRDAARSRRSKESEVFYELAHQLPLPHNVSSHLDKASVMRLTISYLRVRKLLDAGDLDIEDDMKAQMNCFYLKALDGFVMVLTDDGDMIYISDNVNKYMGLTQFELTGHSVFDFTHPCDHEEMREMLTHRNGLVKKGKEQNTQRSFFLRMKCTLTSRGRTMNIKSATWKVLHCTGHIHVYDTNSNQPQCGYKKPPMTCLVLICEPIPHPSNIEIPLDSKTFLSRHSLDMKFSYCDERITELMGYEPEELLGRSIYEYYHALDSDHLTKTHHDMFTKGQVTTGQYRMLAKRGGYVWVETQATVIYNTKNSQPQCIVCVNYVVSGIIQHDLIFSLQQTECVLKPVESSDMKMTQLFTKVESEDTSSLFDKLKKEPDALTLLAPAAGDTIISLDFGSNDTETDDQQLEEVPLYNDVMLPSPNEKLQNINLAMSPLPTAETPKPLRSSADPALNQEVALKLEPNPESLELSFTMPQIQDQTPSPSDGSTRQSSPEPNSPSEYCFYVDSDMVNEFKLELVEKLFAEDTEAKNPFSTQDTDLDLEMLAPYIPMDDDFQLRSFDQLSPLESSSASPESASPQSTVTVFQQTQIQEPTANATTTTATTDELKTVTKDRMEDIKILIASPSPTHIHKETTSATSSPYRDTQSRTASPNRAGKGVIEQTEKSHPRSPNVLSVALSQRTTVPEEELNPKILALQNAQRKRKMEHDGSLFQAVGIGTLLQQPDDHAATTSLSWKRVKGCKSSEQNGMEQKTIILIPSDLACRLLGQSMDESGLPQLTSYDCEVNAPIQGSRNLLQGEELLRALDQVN
Cytochrome P450 3A7 (Homo sapiens), sequence (P24462 whole entry, looked up): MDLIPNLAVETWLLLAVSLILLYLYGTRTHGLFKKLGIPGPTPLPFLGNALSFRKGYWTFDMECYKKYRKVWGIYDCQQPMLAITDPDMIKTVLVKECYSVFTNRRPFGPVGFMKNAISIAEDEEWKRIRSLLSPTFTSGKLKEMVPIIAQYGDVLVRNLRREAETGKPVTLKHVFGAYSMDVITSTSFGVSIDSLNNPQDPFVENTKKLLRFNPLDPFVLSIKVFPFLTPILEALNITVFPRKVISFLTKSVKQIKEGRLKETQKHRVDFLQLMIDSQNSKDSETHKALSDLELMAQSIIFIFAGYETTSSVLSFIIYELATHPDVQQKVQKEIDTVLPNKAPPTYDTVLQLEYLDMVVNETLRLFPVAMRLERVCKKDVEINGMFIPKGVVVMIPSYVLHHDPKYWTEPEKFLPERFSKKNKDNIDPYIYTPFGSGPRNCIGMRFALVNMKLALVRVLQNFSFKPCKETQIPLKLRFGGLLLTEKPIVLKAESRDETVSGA

CO/C=C(/C(=O)OC)c1ccccc1Oc1cc(Oc2ccccc2C#N)ncn1
active: CYP4A11 (gene 1579) 66.4 µM and 68.3 µM and 40.2 µM | [2] 13 µM and 13.3 µM | CYP3A5 (gene 1577) 62.6 µM and 35.6 µM | [4] 82.4 µM and 75.6 µM and 73.2 µM | [5] 76.3 µM and 66.9 µM and 65.6 µM | [6] 93.4 µM and 94.1 µM and 87.4 µM | [7] 81.5 µM and 81 µM and 78.7 µM | [9] 78 µM and 80.2 µM and 73.5 µM | [10] 75.6 µM and 63.3 µM and 71.8 µM | [11] 83.1 µM | [12] 83.4 µM | [13] 86.1 µM | [14] 77.1 µM and 76.2 µM and 72.6 µM
inactive: [1] | [2] | [3] | CYP3A5 (gene 1577) | [8] | [11] | [12] | [13] | HGF (gene 3082)

CCCCNC(=O)n1c(NC(=O)OC)nc2ccccc21
not listed: [9] | HGF (gene 3082) | [16] | [17]
inactive: all other assays above

Cc1c(F)c(F)c(COC(=O)C2C(/C=C(\Cl)C(F)(F)F)C2(C)C)c(F)c1F (stereo not drawn)
active: [1] 50 µM | [4] 63.1 µM
not listed: [9] | HGF (gene 3082) | [16] | [17]
inactive: all other assays above

COc1ccc(C(c2ccc(OC)cc2)C(Cl)(Cl)Cl)cc1
active: CYP4A11 (gene 1579) 79 µM | [2] 73 µM | [3] 79.8 µM | [4] 65.4 µM | [5] 71.9 µM | [6] 40.2 µM | [7] 90.3 µM | [8] 76.3 µM | [10] 49.8 µM | [12] 29.8 µM | [14] 91.8 µM
inactive: [1] | [16] | CYP3A5 (gene 1577) | [11] | [13]

CNC(=O)ON=CC(C)(C)SC
not listed: [9] | [16] | [17]
inactive: all other assays above

CCON=C(CC)C1=C(O)CC(c2c(C)cc(C)cc2C)CC1=O (stereo not drawn)
active: CYP4A11 (gene 1579) 25 µM | [5] 18.9 µM
not listed: [9] | HGF (gene 3082) | [15] | [16] | [17]
inactive: all other assays above

CCCCOC(=O)c1ccccc1C(=O)OCCCC
not listed: [9] | [16] | [17]
inactive: all other assays above

CCCCNC(=O)OCC#CI
active: [4] 50 µM | [6] 50 µM | [7] 9.92 µM | [8] 0.00766 µM | [12] 50 µM
not listed: [9] | [16] | [17]
inactive: all other assays above

COC(=O)c1ccccc1C(=O)OC
not listed: [9] | [16] | [17]
inactive: all other assays above

Oc1ccccc1-c1ccccc1
not listed: CYP3A5 (gene 1577) | HGF (gene 3082) | [16] | [17]
inactive: all other assays above

CCCC1COC(Cn2cncn2)(c2ccc(Cl)cc2Cl)O1 (stereo not drawn)
active: CYP4A11 (gene 1579) 34.7 µM | [4] 36.3 µM | [5] 31.7 µM | [6] 60.9 µM | [7] 37 µM | [9] 35.6 µM | [10] 50 µM | [11] 64.5 µM | [12] 90.5 µM | [13] 50 µM | [14] 36.5 µM
inactive: [1] | [2] | [3] | CYP3A5 (gene 1577) | [8]

CCCCC(CC)COC(=O)c1ccccc1C(=O)OCC(CC)CCCC (stereo not drawn)
not listed: [9] | HGF (gene 3082) | [15] | [16]
inactive: all other assays above

Cc1cc(Cl)ccc1OCC(=O)O
active: CYP4A11 (gene 1579) 12 µM | [6] 24.9 µM
not listed: [9] | [16] | [17]
inactive: all other assays above
